Screening results as filed in PubChem.
Mtb bLac sens = beta-lactam sensitization of Mtb H37Rv; M. tuberculosis H37Rv growth with meropenem, percent inhibition; inhibition, % at 25 µM; hit rate 0.27% among 330,000; AID 434955; call rule not given here;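 note: growth measured after seven days incubation then overnight dye step; 0% = bacteria only wells and 100% = bacteria with antibiotic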
FBA Mtb inh = inhibits M. tuberculosis FBA enzyme; inhibition, % at 1 µM; hit rate 2.3% among 360,000; P9WQA3; purified M. tuberculosis FBA, fluorescence read-out;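 note: 0% = vehicle and 100% = reference inhibitor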
Target sequence (P9WQA3 whole entry, looked up): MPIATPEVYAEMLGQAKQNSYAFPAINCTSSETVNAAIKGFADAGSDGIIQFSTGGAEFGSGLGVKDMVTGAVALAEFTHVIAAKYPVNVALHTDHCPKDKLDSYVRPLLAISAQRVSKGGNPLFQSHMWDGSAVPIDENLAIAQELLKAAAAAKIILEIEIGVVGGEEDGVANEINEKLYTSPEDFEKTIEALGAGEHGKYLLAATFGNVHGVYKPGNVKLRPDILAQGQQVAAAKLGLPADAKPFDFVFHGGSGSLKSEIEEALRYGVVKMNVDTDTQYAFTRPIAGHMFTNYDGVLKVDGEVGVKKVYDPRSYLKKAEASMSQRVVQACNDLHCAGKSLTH
Rv3671c protease = Rv3671c (M. tuberculosis) protease inhibition; P9WHR9; inhibition, % at 5.96 µM; hit rate 0.048% among 320,000; AID 2606; in the data active = inhibition above about 38%;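 note: extracellular domain of Rv3671c used as enzyme; 0% = enzyme with DMSO and 100% = no enzyme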
GDH-TPI counter-1 = inhibits GDH-TPI coupling enzymes, artifact for Mtb FBA screen. GDH-TPI coupled enzyme counterscreen, NADH absorbance. hit rate 1.2% among 360,000. inhibition, % at 4.8 µM; in the data active = inhibition above about 30%;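 note: 0% = DMSO wells and 100% = wells lacking the enzyme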
RecA splice inh = inhibitors of M. tuberculosis RecA intein splicing. P9WHJ3. cell-free RecA intein splicing, fluorescence. inhibition, % (test concentration not listed). hit rate 0.75% among 290,000; in the data active = inhibition above about 30%; inconclusive = no clear call, values can overlap the other calls;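 note: 0% = vehicle wells and 100% = reference inhibitor control wells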
Mtb UGM inh = blocks M. tuberculosis UGM enzyme | hit rate 0.06% among 320,000 | P9WIQ1 | inhibition, % at 10 µM | purified UGM, fluorescence polarization probe displacement | AID 504406; in the data active = inhibition above about 10%, passing the limit was not always enough; inconclusive = no clear call, values can overlap the other calls
Mtb FBA confirm = Mtb FBA inhibition, confirmed | inhibition, % at 1 µM | purified M. tuberculosis FBA, fluorescence read-out | hit rate 78% among 5,600 | shares compounds with FBA Mtb inh;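 note: 0% = vehicle wells and 100% = reference inhibitor wells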
GDH-TPI counter-2 = GDH-TPI inhibition counter-screen for FBA inhibitors. GDH-TPI coupled enzyme counterscreen, fluorescence. hit rate 81% among 5,600. shares compounds with FBA Mtb inh. inhibition, % at 1 µM; in the data active = inhibition above about 10%
Starred values were filed as active, the others as inactive; u = inconclusive; x = no result shown; + = active, no number. Compounds with a hit are over-represented: about 4% of the library has one in this group of screens. Cut-off read from the data, not from the text of the source, unless noted: active = inhibition above about 27%; inactive = the rest.

SMILES	Mtb bLac sens	FBA Mtb inh	Rv3671c protease	GDH-TPI counter-1	RecA splice inh	Mtb UGM inh	Mtb FBA confirm	GDH-TPI counter-2
Fc1ccc2cc(-c3ccccc3)ncc2c1	5.3	49.2*	0.5	21.1	x	-1.4	88.1*	71.3*
COCc1cc(C)nc(NCCc2ccccc2)c1C#N	3.2	72.0*	-2.7	5.9	-1.6	-2.1	+	181.9*
CCCc1cc(=O)oc2cc(C)cc(OCC(=O)NCC(O)c3ccccc3)c12 (centres undefined)	3.3	61.2*	-0.9	10.3	-1.3	-3.7	161.4*	151.3*
CC(C)c1ccc(S(=O)(=O)Nc2ccc3c(c2)OCO3)cc1	1.8	1.2	1.6	7.0	x	-1.4	x	x
CCC1(C)Cc2ccccc2-c2nc(-c3ccccc3)oc(=O)c21 (centres undefined)	4.0	0.3	-4.6	8.3	11.5	0.3	x	x
COCCn1c(C)cc(/C=N/NC(=O)c2cc3ccccc3cc2O)c1C	-0.9	-1.0	4.9	21.0	x	-2.1	x	x
CCn1c(=N)c(S(=O)(=O)c2ccc(C)cc2)cc2c(=O)n3ccccc3nc21	-12.1	x	4.4	x	-64.1	-1.3	x	x
Cc1ccc(C(=O)OC(C)C(=O)Nc2ccc3c(c2)OCO3)c(O)c1 (centres undefined)	-6.9	-3.0	1.8	1.8	x	-0.7	x	x
CCn1c(SCC(=O)N2CCCCC2C)nc2c1c(=O)n(C)c(=O)n2C (centres undefined)	-8.4	2.1	-0.9	-6.5	1.8	3.7	x	x
COc1ccc(Oc2nc3c(C)cccn3c(=O)c2/C=C(\C#N)C(N)=O)cc1	21.9	6.3	-12.0	5.6	-2.4	4.0	x	x
Cc1cc(C)n(-c2nc(NCC(C)O)c3c4c(sc3n2)COC(C)(C)C4)n1 (centres undefined)	12.5	55.8*	-6.8	4.7	-2.1	2.5	75.2*	64.0*
O=C(NCc1ccc(Cl)cc1)c1cnn2ccccc12	-3.1	38.1*	16.0	5.6	-0.4	x	2.1	-4.1
CCc1cc(=O)oc2cc(OCC(=O)NCCCN3CCCC3=O)c(Cl)cc12	10.8	8.3	-3.1	6.8	0.3	-0.5	x	x
Cc1ccccc1NC(=O)CON=C(N)c1ccccc1	3.7	0.5	-1.4	2.1	x	0.6	x	x
COC(=O)C1CCN(C(=O)CN2C(=O)NC3(CCC(C)CC3)C2=O)CC1 (centres undefined)	2.9	2.7	2.8	9.6	x	0.4	x	x
O=C1CCCN1CCCNc1nc(NCc2cccs2)nc2ccsc12	x	0.4	x	3.1	x	x	x	x
O=C(NCc1ccco1)c1ccc2ccccc2n1	0.7	-0.3	0.1	-1.9	-0.8	-0.4	x	x
CCCCN(C(=O)c1ccccc1OCc1ccc(F)cc1)c1c(N)n(CC(C)C)c(=O)[nH]c1=O	-6.8	4.3	1.8	13.4	7.8	-2.1	x	x
O=P(c1ccccc1)(c1ccccc1)c1nc(-c2ccccc2)oc1N1CCOCC1	5.5	1.6	7.5	1.5	11.2	5.1	x	x
COc1cccc(NC(=O)CN(C)C(=O)c2cc(-c3ccco3)nc3ccccc23)c1	-5.0	69.4*	7.4	13.6	2.0	x	2.8	0.2
Cc1ccc(-c2cc(-c3ccc(F)cc3)c(C#N)c(N)n2)o1	2.0	46.8*	-2.7	2.5	-26.1	3.4	+	173.4*
CCOc1ccc(-c2cc(C(=O)NCCCN3CCN(CC)CC3)c3ccccc3n2)cc1	-13.9	46.3*	-2.3	22.5	-2.1	-0.8	60.9*	48.3*
Cc1cc(C)n2ncc(C(=O)NCc3ccc(Cl)cc3)c2n1	-3.9	33.7*	5.5	5.3	27.7	-0.4	118.2*	88.6*
CC1CC(O)C2C3(C)CCCC2(COC3=O)C12CCC1(CCOC1=O)O2 (centres undefined)	x	3.9	x	-2.1	x	x	x	x
CCc1cccc(NC(=O)CCNS(=O)(=O)c2ccc3c(c2)oc(=O)n3C)c1	-9.3	1.2	5.7	8.4	-0.2	1.3	x	x
SMILES	Mtb bLac sens	FBA Mtb inh	Rv3671c protease	GDH-TPI counter-1	RecA splice inh	Mtb UGM inh	Mtb FBA confirm	GDH-TPI counter-2
Cc1cc(=O)oc2cc(OCC(O)Cn3ccnc3)ccc12 (centres undefined)	-2.1	43.4*	6.7	27.1	-0.3	-0.2	9.9	-0.7
CNC(=S)Nc1ccc(-c2nc3ccc(C)cc3s2)cc1	73.1	92.9*	1.5	19.9	-1.8	2.6	45.0*	31.7*
CCCc1cc(=O)n2[nH]c(C)c(-c3ccccc3)c2n1	98.8	27.2*	3.1	-0.5	-3.0	3.8	2.1	-2.2
C/C(CC(=O)Nc1cc(C)ccn1)=N\NC(=O)c1cccc(C)c1O	66.0	8.8	9.3	3.0	7.4	-0.9	x	x
COc1ccc([C@H]2CC(=O)C=C(c3ccc(Oc4ccccc4)cc3)C2)cc1OC	81.2	-2.7	-13.3	8.6	x	0.2	x	x
CN(C)S(=O)(=O)c1ccc2nc(NC(=O)c3cccs3)sc2c1	10.4	10.3	-8.3	30.5	-3.4	0.2	x	x
COc1cc2c(cc1OC)CN(CC(O)c1ccccc1)CC2 (centres undefined)	-1.5	57.4*	-1.5	8.3	-100.5	1.9	40.9*	33.0*
COc1cccc(/C=N/Nc2nn3cnnc3c3ccccc23)c1	18.2	0.6	-3.6	23.4	-0.4	-3.1	x	x
O=C(CN1CCOCC1)N/N=C/c1ccccc1	-8.1	3.9	5.6	3.1	-1.0	-2.8	x	x
COCCCNC(=O)c1cc2c(-c3ccc(Cl)cc3)nn(C)c2s1	7.7	74.0*	-28.4	19.7	3.8	2.0	76.8*	73.1*
CC(OC(=O)c1cccc(S(=O)(=O)N2CCCCCC2)c1)C(=O)Nc1ccc(S(N)(=O)=O)cc1 (centres undefined)	1.7	0.6	-4.3	-5.0	1.9	-1.4	x	x
CCOC(=O)N1CCN(C(=O)c2cnn3c(C)c(Cc4ccc(C)cc4)c(C)nc23)CC1	-7.1	34.2*	-1.6	4.9	1.5	-2.2	114.9*	91.6*
CSCC[C@H](NC(=O)OC(C)(C)C)C(=O)N1CCC(C(=O)N[C@@H](C)C(=O)NC(C)c2ccccc2)CC1 (some centres undefined)	-8.1	2.4	0.7	-3.9	x	-0.5	x	x
Cc1ccc2cc(S(=O)(=O)NCCC(=O)O)ccc2c1	-2.4	0.2	-14.8	6.2	0.1	2.5	x	x
Cc1cc(N2CCOCC2)nc2ccc(NC(=S)NC(C)C)cc12	11.2	36.6*	-1.2	7.9	-11.7	6.2	108.2*	96.0*
c1cc(-c2cccs2)nc(-c2cccs2)c1	3.4	1.3	0.4	5.0	x	-1.9	x	x
Cc1cc(Oc2nc3ccccn3c(=O)c2/C=C(\C#N)C(=O)NC2CCS(=O)(=O)C2)ccc1Cl (centres undefined)	-1.0	44.8*	-6.0	2.3	x	2.7	139.4*	112.7*
COc1ccc(-c2nc3nc(C)cc(C)n3n2)cc1	-8.7	57.2*	-4.5	-10.6	x	-0.2	49.5*	38.0*
